D1 antag = blocks dopamine activation of the human D1 receptor; HEK293 TREx D1 cells, calcium flux, dopamine EC80; active compounds read low; activity change, negative = inhibition, % at 10 µM; actives 3.2% (n = 360,000); in the data active = activity change below about -30%
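HEK293 T-REx cells expressing inducible, force-coupled D1 receptor; no-wash Ca dye, 30–90 min RT. Cmpd → 180 s read at 1 Hz → EC80 DA → 180 s read.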
DRD3 agonist = activates the human D3 dopamine receptor. P35462. D3R DiscoveRx beta-arrestin cells, luminescence, 90 min. max activation, %. actives 0.58% (n = 410,000). AID 652048; in the data active = max activation above about 30%
Target sequence (P35462 whole entry, looked up): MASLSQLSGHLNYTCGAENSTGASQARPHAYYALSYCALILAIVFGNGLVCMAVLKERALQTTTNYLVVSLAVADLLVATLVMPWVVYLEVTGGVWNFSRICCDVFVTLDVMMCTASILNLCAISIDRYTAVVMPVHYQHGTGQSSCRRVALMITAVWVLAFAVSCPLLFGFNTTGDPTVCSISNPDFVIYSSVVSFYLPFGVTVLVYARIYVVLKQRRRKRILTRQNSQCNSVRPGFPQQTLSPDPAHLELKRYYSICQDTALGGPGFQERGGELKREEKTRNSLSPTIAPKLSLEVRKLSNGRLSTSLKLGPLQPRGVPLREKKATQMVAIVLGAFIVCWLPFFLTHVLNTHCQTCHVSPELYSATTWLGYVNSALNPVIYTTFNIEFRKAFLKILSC
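Cells at 1500/well, incubated overnight, then treated with pinned compounds (dopamine as control) for 90 min at 37 degrees C. DiscoveRx reagent added for 30 - 60 minutes at room temperature; luminescence read.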
D3 antag = antagonists of human D3 dopamine receptor. AID 652054. D3R cells, DiscoveRx beta-arrestin luminescence, antagonist mode; active compounds read low. max response, negative = inhibition, %. P35462. actives 2.5% (n = 360,000); in the data active = max response below about -50%
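Cells expressing the human receptor were seeded at 1500 cells/well, incubated overnight at 37 degrees C in 5% CO2, then exposed to library compounds with dopamine controls for 90 minutes at 37 degrees C before luminescent detection.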
D1 potentiator = human D1 dopamine receptor positive modulation | potentiation, % at 10 µM | HEK293 TREx D1 cells, calcium flux, dopamine EC20 potentiation | actives 0.036% (n = 360,000); in the data active = potentiation above about 30%
D1 ag = activates the human D1 dopamine receptor. P21728. HEK293 T-REx D1 cells, calcium flux, agonist mode. activation, % at 2 µM. actives 1% (n = 360,000). AID 504660; in the data active = activation above about 30%
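Inducible HEK293 T-REx D1 cells, force-coupled to calcium signalling, were plated at 4000 cells/well with tetracycline and held overnight at 30 C. After no-wash calcium dye loading, compound-evoked calcium rise over 180 s flagged agonists.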
Hits are given with their value; - = inactive; ? = inconclusive; . = not tested or not shown. An excerpt weighted towards active compounds, which were near 6% of everything screened.

SMILES | D1 antag | DRD3 agonist | D3 antag | D1 potentiator | D1 ag
COc1ccc(-c2[nH]c(-c3ccccc3)nc2SCC(=O)Nc2nccs2)cc1 | - | - | - | - | -
Cn1nccc1C(=O)NC1CCN(Cc2ccccc2)CC1 | - | - | -80 | - | -
COc1ccc(-[n+]2c(C)cc(/C=C3\Sc4ccccc4N3C)cc2C)cc1 | - | - | - | - | 78.1
CCC1CN(C(=O)N2CCC(C(=O)NCCc3ccccc3Cl)CC2)c2cc(C)ccc2O1 (centres undefined) | - | - | . | - | -
CCOc1c(Cl)cc(CNCC(C)C)cc1OC | - | - | - | - | -
C=Cc1ccc(Cn2ccn(-c3ccc(F)c(F)c3)c(=O)c2=O)cc1 | - | - | . | - | -
CCc1nnc(NS(=O)(=O)c2ccc(NC(=O)/C=C/c3ccccc3Cl)cc2)s1 | - | - | - | - | -
O=C(OCCN1CCN(c2ncc(C(F)(F)F)cc2Cl)CC1)c1ccc(Cl)cc1 | - | - | -83.1 | - | -
CC1=NN(c2ccccc2)C(c2ccco2)C1 (centres undefined) | . | - | - | . | .
O=C1c2ccccc2C(=O)N1CCc1c(-c2ccccc2)[nH]c2ccccc12 | . | 33 | - | . | .
COC(=O)c1cc(S(=O)(=O)NCc2cccc(OC)c2)cn1C | - | - | - | - | -
O=C(c1ccc(Cl)cc1)N1CCCC(C(=O)N2CCCCC2)C1 (centres undefined) | - | - | - | - | -
OCC1(CCc2ccccc2)CCN(Cc2ccccc2Cl)CC1 | - | - | ? | - | -
O=C(Nc1cccc(F)c1)Nc1cccc(Cl)c1 | -53.4 | - | - | - | -
CN(C)C/C=C(/c1ccc(Br)cc1)c1cccnc1 | . | - | -105 | . | .
CN(C)S(=O)(=O)N(CC(=O)NCc1ccccc1)c1ccccc1 | - | - | - | - | -
COc1ccc(N(CC(=O)Nc2cccc(Cl)c2)S(=O)(=O)c2c(C)[nH]c(=O)[nH]c2=O)cc1 | - | - | . | - | -
CC1CCc2nc(NC(=O)CN3CCOCC3)sc2C1 (centres undefined) | -34.0 | - | - | - | -
CCN(CC)CCNC(=O)c1ccc(-n2c(-c3ccccc3)cc3c2CCCC3)cc1 | - | - | . | - | -
O=C(NC(=S)Nc1ccc(S(=O)(=O)Nc2nccs2)cc1)c1ccc(Br)o1 | - | - | ? | - | -
CC(NCC(O)COC1CCC(C(C)(C)C)CC1)c1ccccc1 (centres undefined) | - | - | - | - | 112
NC(=O)CC(NC(=O)Cc1cccc2ccccc12)c1ccc(NCc2ccccn2)c([N+](=O)[O-])c1 (centres undefined) | - | - | - | - | -
CN(C)C(=O)c1cn(-c2ccccc2)nc1-c1cc2ccccc2o1 | - | - | - | - | -
COc1nc(-c2ccccc2)ccc1-c1noc(-c2ccco2)n1 | - | - | - | - | -
c1ccc(-c2[nH]ncc2CN2CCc3ccccc3C2)cc1 | - | - | ? | - | -
SMILES | D1 antag | DRD3 agonist | D3 antag | D1 potentiator | D1 ag
Cc1ccsc1/C=N/NC(=O)CNC(=O)c1ccccc1 | -47 | - | - | - | -
O=C(NC(c1ccc(Cl)cc1)c1cccnc1)C1CCN(CCOc2ccc(Cl)cc2Cl)CC1 (centres undefined) | . | - | ? | . | .
Cc1cccc(Cc2c(C)nc3nc(SCc4cccc(F)c4)nn3c2C)c1 | - | - | . | - | -
COc1ccc(N=C2SCC(c3ccc([N+](=O)[O-])cc3)=NN2CCO)cc1 | - | - | - | - | -
COc1ccc([C@H]2CC(=O)C=C(c3ccc(-c4ccccc4)cc3)C2)cc1OC | - | - | - | - | -
O=C1c2c(O)cccc2[C@H]([C@@H]2O[C@H](CO)[C@@H](O)[C@H](O)[C@H]2O)c2cc(CO)cc(O)c21 | . | - | . | . | .
COc1ccc(C(=O)NNC(=O)C(=O)NCc2ccccc2)cc1 | -48 | - | - | - | -
C=CCc1ccccc1OCC(O)CN1CCN(c2ccccc2F)CC1 (centres undefined) | -61 | - | ? | - | -
Cc1ccc(C(=O)NCCC2=CCCCC2)cc1S(=O)(=O)N1CCCCC1 | - | - | - | - | -
Cc1ccc(Sc2ccc(N3CCC(C(=O)Nc4cc(C)cc(C)c4)CC3)nn2)cc1 | -48 | - | . | - | -
CC(CN(C)C)CN1c2ccccc2S(=O)(=O)c2ccccc21 (centres undefined) | . | - | . | . | .
Cc1cccc(/C=C/C(=O)c2cc(Br)ccc(=O)c2O)c1 | - | - | -59 | - | -
Cc1cc(C)nc(NC2=NCC(=O)N2c2ccc3c(c2)OCCO3)n1 | -84 | - | - | - | -
